High-throughput results: PubChem BioAssay, National Center for Advancing Translational Sciences (NCATS)
Compounds with a hit are over-represented: about 9.4% of the library has one in this group of screens.
Rab9 promoter act: activators of Rab9 promoter. Huh7 Rab9 promoter-luciferase reporter, luminescence, 24 h. Potency, µM (doses to about 9.22 µM), without a hit: at the top dose activation, negative = inhibition, actives largely listed as activators. 320,000 tested, 2.8% active. AID 485297; further: % of control where 0% means no effect; nearly all actives have a fitted effect of over 60% in size
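Luminescence read-out: Huh7 cells stably expressing Rab9-luciferase, treated 24 h with compound at 37 °C, then lysed with luciferase reagent for 10 min at ambient before reading.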
NPC1 prom act: activates the NPC1 promoter | Potency, µM (top dose mostly 9.22 µM), for the others: at the highest dose activation, most hits filed as activators | AID 485313 | 320,000 tested, 2.4% active | Huh7 NPC1 promoter luciferase reporter, 24 h; further: % of control where 0% means no effect; nearly all actives have a fitted effect of over 60% in size
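Huh7 cells stably carrying NPC1 promoter–luciferase, plated in Opti-MEM with 10% FBS for 2 h, were exposed to compound in DMSO for 24 h at 37 °C; luciferase reagent was added for 10 min and luminescence read.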
ELG1 DNA repair: blocks ELG1-dependent DNA repair in HEK293T cells | HEK293T ELG1-luciferase reporter, luminescence, 16 h; DNA damage induced by 5-fluorouridine | Potency, µM (highest dose often 46.1 µM), without a hit: at the top dose activity change, negative = inhibition, actives largely listed as inhibitors | 330,000 tested, 2.3% active | AID 504467; further: on the % scale 0 is the no-effect control and ±100 the full control effect; nearly all actives have a fitted effect of over 55% in size
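Luminescence from the luciferase reporter, measured 30 min after ONE-Glo reagent at room temperature, was the read-out. Beforehand, 2,000 cells per well were exposed for 16 hr at 37 °C to 5-fluorouridine together with compound or vehicle.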
ELG1 genotoxic: induces genotoxicity in HEK293T cells with luciferase-tagged ELG1; Potency, µM (top dose mostly 46 µM), for inactives: top-dose activity change, positive = activation, usual class: activators; HEK293T ELG1-luciferase reporter, luminescence, 16 h; 330,000 tested, 1.3% active; AID 504466; further: % of control where 0% means no effect; nearly all actives have a fitted effect of over 60% in size
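Step 1: seed 2,000 HEK293T ELG1-luciferase cells per well. Step 2: add compound or DMSO, incubate 16 hr at 37 °C. Step 3: ONE-Glo, 30 min at room temperature, read luminescence.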
SMN2 splice up: enhancers of SMN2 splice variant expression; 210,000 tested, 2.8% active; Potency, µM (doses to about 46.1 µM), without a hit: top-dose activity change, positive = activation, actives largely listed as activators; AID 1458; HEK293 SMN2-luciferase splicing reporter, luminescence, 30-36 h; further: % of control where 0% means no effect; nearly all actives have a fitted effect of over 55% in size
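qHTS luciferase splicing reporter: luminescence rises when SMN2 exon 7 is included in transfected HEK293 cells. Compound exposure lasted 30-36 h at 37C, with 4.5 mM final sodium butyrate as control, followed by a ONE-Glo read.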
FLuc modulator: inhibits or activates purified firefly luciferase, miR-21 counter-screen. 360,000 tested, 6.9% active. purified FLuc, Km substrates, luminescence inhibition. Potency, µM (titrated, usually from 57.5 µM), inactives show at the top dose activity change, negative = inhibition, hits mostly inhibitors. AID 588342;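 further: plate controls were vehicle for no effect and reference inhibitor for full effect; nearly all actives have a fitted effect of over 55% in size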
Target sequence (P08659 whole entry, looked up): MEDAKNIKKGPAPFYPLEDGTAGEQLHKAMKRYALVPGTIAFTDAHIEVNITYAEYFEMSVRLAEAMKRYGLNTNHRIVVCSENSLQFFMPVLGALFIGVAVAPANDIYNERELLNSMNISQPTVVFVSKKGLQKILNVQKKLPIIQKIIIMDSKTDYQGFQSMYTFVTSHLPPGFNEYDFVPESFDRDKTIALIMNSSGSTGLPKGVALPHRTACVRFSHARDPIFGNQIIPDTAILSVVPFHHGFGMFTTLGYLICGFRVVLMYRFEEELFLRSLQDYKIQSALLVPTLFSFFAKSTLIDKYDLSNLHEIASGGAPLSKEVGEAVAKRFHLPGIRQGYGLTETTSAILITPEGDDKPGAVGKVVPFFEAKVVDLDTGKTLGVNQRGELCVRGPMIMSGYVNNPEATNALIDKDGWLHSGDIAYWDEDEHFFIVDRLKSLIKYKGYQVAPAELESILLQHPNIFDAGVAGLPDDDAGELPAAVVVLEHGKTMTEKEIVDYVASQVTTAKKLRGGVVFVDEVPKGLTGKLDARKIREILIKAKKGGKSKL
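Purified P. pyralis luciferase, 10 nM final, with Km-level 10 uM D-luciferin and 10 uM ATP in 50 mM Tris acetate pH 7.5, 10 mM Mg acetate, 0.01% Tween-20, 0.05% BSA; 6-point qHTS titration about 60 µM downward; luminescence read.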
Numbers without * were called inactive; ? = inconclusive; / = no result given; [ ] = another dose, or the depositor's remark. The call rests on the fitted dose curve; in most records, active means well fitted curve in the direction sought with a large enough effect; inconclusive means small, poorly fitted or top-dose-only effect, or another doubt; inactive means no such curve, though single readings can be large; an effect the other way counts as inactive or inconclusive. Potency means the concentration at half of the fitted maximal effect.

SMILES | Rab9 promoter act | NPC1 prom act | ELG1 DNA repair | ELG1 genotoxic | SMN2 splice up | FLuc modulator
Cn1c(=O)n(Cc2ccccc2F)c(=O)c2c1nc1n2CCN1Cc1ccco1 | -1% | -6% | ? | 3% | -48% | -2%
COCCCNC(=S)N1CCCN(c2nc3cc(C)c(C)cc3cc2C#N)CC1 | -10% | -8% | ? | -9% | / | -12%
Cc1cc(C(=O)N/N=C/c2cccc([N+](=O)[O-])c2O)n[nH]1 | -6% | 2% | -20% | -3% | -13% | 15µM*
O=C(Nc1cccc2cccnc12)[C@@H]1[C@@H](C(=O)O)[C@H]2CC[C@@H]1O2 | / | / | / | / | -9%[9.22 µM] | /
CC1CCc2c(sc3nnn(CC(=O)Nc4ccccc4Cl)c(=O)c23)C1 (configuration not stated) | / | / | / | / | -3% | -1%
Cc1nc(-c2ccc(Cl)cc2)sc1C1(C)CC(c2cccc(F)c2)=NO1 (configuration not stated) | -4% | 14% | ? | 14% | / | 24µM*
Cc1cc(Cl)ccc1OCCCC(=O)N1CCCCC1 | ? | ? | ? | ? | 5% | 21µM*
COc1ccc(-c2nn(-c3ccccc3)cc2/C=N/Nc2ccc(Cl)c(C(=O)O)c2)cc1OC | 1% | 2% | ? | 10% | / | 13µM*
COc1ccc2c(c1)C(=NNc1ccc(C(=O)O)cc1)c1cc(OC)ccc1-2 | 7% | 2% | ? | 2% | / | 6µM*
C=CCOc1cccc(/C=C2\C(=O)N(Cc3ccc(C)cc3)C(C)=C2C(=O)OC)c1 | -4% | -5% | ? | 1% | -5%[1.84 µM] | -2%
Oc1c(N=Nc2ccc(F)cc2)ccc2ccccc12 | 4.5µM* | 3.2µM* | ? | 2.1µM* | / | 0.6µM*
COc1ccc(-c2cc(C(=O)Nc3ccc(S(=O)(=O)Nc4ncccn4)cc3)c3ccccc3n2)cc1 | 3% | 4% | ? | 15% | / | 4.8µM*
CCOCCCNC(=O)c1cc2c(s1)-c1ccccc1SC2 | 5% | 1% | 14% | 2% | / | 17µM*
CCC(=O)NC(c1cccs1)c1ccc2cccnc2c1O (configuration not stated) | -41% | -36% | 3.7µM* | 7% | / | 0%
COc1ccc(CCNC(=O)c2cc(=O)c3ccc(C)cc3o2)cc1OC | -21% | -2% | 16µM* | -10% | -16% | 1%
Cc1ccc(C(=O)Nc2ccc3ccccc3n2)cc1 | 0.63µM* | 3.2µM* | ? | ? | / | 1.7µM*
O=S(=O)(c1ccccc1)N1CCN(c2nc3ccccc3s2)CC1 | ? | 21% | ? | ? | -4% | 5%
CCOC(=O)c1c(C)oc2nc(C)nc(N(C)Cc3ccccc3)c12 | / | / | / | / | / | -14%
CCCCOc1ccc(C2C(=O)N(C3CCCCC3)CC(=O)N2C2CCCCC2)cc1 (configuration not stated) | / | / | / | / | / | 2%
CCCCN(CC)C(=O)c1ccc2c(c1)NC(=O)c1ccccc1S2 | / | / | / | / | -8% | -11%
O=C(O)c1cccc(NC(=S)N/N=C/c2ccccn2)c1 | 0.32µM* | 0.28µM* | ? | ? | 0.89µM* | 0.38µM*
O=C(Nc1nc2ccc(F)cc2s1)c1cccs1 | 1.1µM* | 3.2µM* | ? | ? | 3.2µM* | 2.4µM*
CN1CCN(c2ncc3c(n2)CCN(Cc2ccccc2Cl)C3)CC1 | / | / | / | / | / | -6%
Oc1c(C(Nc2nccs2)c2ccc(C(F)(F)F)cc2)ccc2cccnc12 (configuration not stated) | -23% | -19% | 2.6µM* | ? | / | -5%
CC1=C(c2ccccc2)[N+](=O)C2(CCCC2)N1[O-] | -5% | -1% | 3% | 2% | -2% | 3%
SMILES | Rab9 promoter act | NPC1 prom act | ELG1 DNA repair | ELG1 genotoxic | SMN2 splice up | FLuc modulator
Cc1ccc(NC(=O)Nc2ccc(Cl)cn2)cc1 | 4µM* | 13% | ? | ? | 11µM* | ?
O=C(N/N=C/C1CCCCC1)c1ccccn1 | -1% | -6% | ? | ? | 20% | 13µM*
CN1CCN(c2ccc(-c3cccc(NC(=O)COc4ccccc4)c3)nn2)CC1 | 1.6µM* | 1.6µM* | ? | 2.6µM* | / | 1.5µM*
c1csc(-c2nc(N3CCCCC3)no2)c1 | 1.6µM* | 2.2µM* | ? | 15µM* | / | 6.7µM*
Cn1c(-c2ccccc2O)cc2ccccc21 | -3% | -6% | 0% | -3% | -17% | -5%
Cc1cccc(/C=N/N2CCN(c3ccccc3)CC2)c1 | ? | ? | ? | ? | 18µM* | 7.6µM*
CCOC(=O)C(=CNc1ccc(NC2=NCC(C)S2)cc1)C(=O)OCC (configuration not stated) | -5% | -1% | 6.5µM* | -11% | -1% | -5%
O=C(NNc1nc2cc3c(cc2s1)OCO3)c1ccc(F)cc1 | 13% | 3% | ? | -3% | 20% | ?
N#Cc1cc(C(=O)c2cc(Cl)ccc2O)cn(-c2ccccc2)c1=O | -3% | 0% | -13% | -3% | -8% | 2%
COc1ccc(N2C(=O)C(Cl)=C(Nc3ccccc3OC)C2=O)cc1 | -7% | 2% | 1% | 1% | -33% | 24µM*
CCn1c(-c2ccc(N)cc2)nc2ccccc21 | 2% | 9% | ? | ? | 14% | ?
C/C(=N\NC(=O)CSc1nc2ccccc2o1)c1ccc(O)cc1 | 3% | 1% | ? | 9% | 10% | 17µM*
Cc1cc(C)c2c(N)c(C(=O)c3ccccc3)sc2n1 | -3% | -2% | ? | -1% | / | ?
CCOC(=O)c1c(C)[nH]c(N=Nc2ccc(C)cc2C)c1C | 0.25µM* | ? | ? | ? | 11% | 15µM*
CS[C@]12C(=O)C[C@]3(C)[C@@H](CC[C@@]3(O)C(=O)CO)[C@@H]1CCC1=CC(=O)CC[C@]12C | / | / | / | / | -7%[9.22 µM] | /
CCOC(=O)CNC(=O)c1cc2c(=O)oc3ccccc3c2s1 | / | / | / | / | 10% | 2%
CCOC(=O)c1cnc2c(Cl)cc(Cl)cc2c1NCCOCCO | -6% | -1% | 18µM* | -4% | 2% | 0%
CCS(=O)(=O)c1ccc(O)c(NC(=O)COc2ccc(Br)cc2)c1 | -4% | 0% | -4% | -1% | 1% | 24µM*
COc1cccc(OCCSc2nnc3sc4ccccc4n23)c1 | 10% | 16% | 5% | ? | ? | 19µM*
CSc1ncc(Cl)c(C(=O)N(Cc2ccc(C(C)C)cc2)C2CCS(=O)(=O)C2)n1 (configuration not stated) | / | / | / | / | -6% | -7%
CC(CCc1ccccc1)NC(=O)C(=O)Nc1ccccc1 (configuration not stated) | 2.8µM* | 3.2µM* | ? | ? | 14µM* | ?
Cc1cc(C(=O)CSc2nnc(Nc3ccccc3)s2)c(C)n1CC1CCCO1 (configuration not stated) | 12% | 3% | 18µM* | -4% | -20% | 11µM*
